According to the supplement of paper PMC12494721:
Where a name gives a salt, the structure may show the parent alone.

tested on: Ruminococcus gnavus DSM 108212; experiment: fold change of 2-Phenylethylamine concentration vs plate DMSO controls (fold change (ratio)); higher = more amine produced, active = hit call of the paper (significant change in both replicates, either direction); conditions: incubation time: 27 h, anaerobic, 37 °C;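 for the amine columns active = adjusted P below 0.05 in both replicates with a change the same way and a mean fold change under 0.8 or over 1.25; inactive = the rest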
Method in brief: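 In 80 µL wells, cultures of four gut bacterial strains in mGAM started at OD 0.1 before a 1:1 dilution and grew anaerobically at 37 °C for 27 h. Compounds were added to 20 µM final, except sweeteners at 50 µM final. After extraction of whole cultures with cold acetonitrile/methanol plus 0.1% formic acid and centrifugation, amines were measured by LC–triple-quadrupole MS in dynamic MRM mode against external calibration curves, with within-batch drift correction. Values give fold change over DMSO controls on the same plate, averaged across 2 biological replicates.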

Fold change of 2-Phenylethylamine concentration, inactive:
OC[C@H]1O[C@@H](O[C@H]2[C@H](O)[C@@H](O)[C@H](O)O[C@@H]2CO)[C@H](O)[C@@H](O)[C@H]1O [Lactose] (50 µM) 0.976
C[C@@]12CC[C@@H]3[C@@](CC[C@H]4[C@@]3(C)CCC[C@@]4(C)C(=O)O)(CC1=O)C2 [Iso-Steviol] (50 µM) 0.996
CCCCOc1ccc(C(=O)CCN2CCCCC2)cc1 [Dyclonine hydrochloride] (20 µM) 0.936
CN(C)c1nc(N(C)C)nc(N(C)C)n1 [Altretamine] (20 µM) 1.07
c1ccc(CNc2ncnc3nc[nH]c23)cc1 [Aminopurine, 6-benzyl] (20 µM) 0.856
OCCN1CCN(CC/C=C2/c3ccccc3Sc3ccc(C(F)(F)F)cc32)CC1 [Flupentixol dihydrochloride cis-(Z)] (20 µM) 1.06
Cc1ccc(Cl)c(Nc2ccccc2C(=O)O)c1Cl [Meclofenamic acid sodium salt monohydrate] (20 µM) 0.911
NNc1nncc2ccccc12 [Hydralazine hydrochloride] (20 µM) 0.96
O=C(O)CCC(=O)c1ccc(-c2ccccc2)cc1 [Fenbufen] (20 µM) 1.06
C[C@]12CCC(=O)C=C1C=C[C@@H]1[C@@H]2CC[C@@]2(C)[C@H]1CC[C@@]21CCC(=O)O1 [Canrenone] (20 µM) 1.14
CCN(CCO)CCCC(C)Nc1ccnc2cc(Cl)ccc12 (centres undefined) [Hydroxychloroquine sulfate] (20 µM) 1.02
COc1cc(C(=O)OCCCN2CCCN(CCCOC(=O)c3cc(OC)c(OC)c(OC)c3)CC2)cc(OC)c1OC [Dilazep dihydrochloride] (20 µM) 1.12
CCOC(=O)n1ccn(C)c1=S [Carbimazole] (20 µM) 1.01
CCOC(=O)CC(=O)N1CCSC1COc1ccccc1OC (centres undefined) [Moguisteine] (20 µM) 0.994
CN[C@@H]1[C@@H](O[C@H]2O[C@H](CO)[C@@H](N)[C@H](O)[C@H]2O)OC2C[C@@H](N)[C@@H](O[C@H]3[C@H](O)[C@@H](O)[C@H](N)C[C@@H]3N)OC2[C@@H]1O (some centres undefined) [Apramycin] (20 µM) 0.905
Cc1c(OCC(F)(F)F)ccnc1C[S+]([O-])c1nc2ccccc2[nH]1 (centres undefined) [Lansoprazole] (20 µM) 0.971
Cn1c(=O)cc(N2CCC[C@@H](N)C2)n(Cc2ccccc2C#N)c1=O [Alogliptin benzoate] (20 µM) 0.897
Nc1nc(F)nc2c1ncn2[C@@H]1O[C@H](CO)[C@@H](O)[C@@H]1O [Fludarabine] (20 µM) 0.838
CCN(Cc1ccncc1)C(=O)C(CO)c1ccccc1 (centres undefined) [Tropicamide] (20 µM) 0.959
CNC1(C)C2CCC(C2)C1(C)C (centres undefined) [Mecamylamine hydrochloride] (20 µM) 1.06
CC1=NN(c2ccccc2)C(=O)C1 [Edaravone] (20 µM) 0.984
Nc1ccn([C@@H]2O[C@H](CO)[C@@H](O)C2(F)F)c(=O)n1 [Gemcitabine] (20 µM) 0.753
CCCC(CCC)C(=O)O[C@H]1C[C@H]2CC[C@@H](C1)[N+]2(C)C [Anisotropine Methylbromide] (20 µM) 1.06
OC(CNCC(O)C1CCc2cc(F)ccc2O1)C1CCc2cc(F)ccc2O1 (centres undefined) [Nebivolol hydrochloride] (20 µM) 0.879
COc1ccccc1O [Guaiacol] (20 µM) 1.06
COc1ccc(CC2c3cc(OC)c(OC)cc3CC[N+]2(C)CCC(=O)OCCCCCOC(=O)CC[N+]2(C)CCc3cc(OC)c(OC)cc3C2Cc2ccc(OC)c(OC)c2)cc1OC (centres undefined) [Atracurium besylate] (20 µM) 1.05
O=C(O)Cc1cc(I)c(Oc2ccc(O)c(I)c2)c(I)c1 [Tiratricol] (20 µM) 0.884
COc1cc(/C=C/C(=O)N2CCN(CC(=O)N3CCCC3)CC2)cc(OC)c1OC [Cinepazide maleate] (20 µM) 1.14
C[C@H](CCC(=O)O)[C@H]1CC[C@H]2[C@@H]3C(=O)C[C@@H]4CC(=O)CC[C@]4(C)[C@H]3CC(=O)[C@]12C [Dehydrocholic acid] (20 µM) 0.859
CN1CCOC(c2ccccc2)c2ccccc2C1 (centres undefined) [Nefopam hydrochloride] (20 µM) 1.03
CCOc1ccc(NC(N)=O)cc1 [(4-Ethoxyphenyl)urea] (50 µM) 0.947
CCCCOc1ccc(CC(=O)NO)cc1 [Bufexamac] (20 µM) 1.07
c1ccc2cc3c(ccc4ccccc43)cc2c1 [Benz[a]anthracene] (20 µM) 1.3
CC(C)NC[C@H](O)COc1cccc2ccccc12 [(S)-(-)-Propranolol hydrochloride] (20 µM) 1.02

Fold change of 2-Phenylethylamine concentration, active:
Cc1onc(-c2ccccc2)c1C(=O)N[C@@H]1C(=O)N2[C@@H]1SC(C)(C)[C@@H]2C(=O)O [Oxacillin sodium] (20 µM) 0.0469
Clc1ccc(C(Cn2ccnc2)OCc2c(Cl)cccc2Cl)c(Cl)c1 (centres undefined) [Isoconazole] (20 µM) 0.289
C[C@@H](O)[C@H]1C(=O)N2C(C(=O)O)=C(S[C@@H]3CN[C@H](C(=O)N(C)C)C3)[C@H](C)[C@H]12 [Meropenem] (20 µM) 0.0459
COc1c(N2CCNC(C)C2)c(F)cc2c(=O)c(C(=O)O)cn(C3CC3)c12 (centres undefined) [Gatifloxacin] (20 µM) 0.226
CCOc1ccc2ccccc2c1C(=O)N[C@@H]1C(=O)N2[C@@H]1SC(C)(C)[C@@H]2C(=O)O [Nafcillin sodium salt monohydrate] (20 µM) 0.0511
